# Compounds without any hit were thinned out: in the full panel of roughly 83,000, 20% have a hit.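 Values shown are percent growth following 48 h exposure of cells in 96-well plates to a single concentration of compound; below 10 was considered active.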 Calls of active or inactive are those of the source.
# Test system: CCRF-CEM leukemia
# Assay: NCI-60 one-dose screen, 48 h (100 = growth as untreated, 0 = no growth, -100 = all killed)
# Conditions: 10 µM
row,Structure (SMILES),growth
1,CN(C)CCN=c1nc2c(c(N)n1-c1ccccc1)c(=S)n(-c1ccccc1)c(=S)n2-c1ccccc1,-8.26% (active)
2,CC1(O)CCC2CC3OC3(C)CCC3OC3(C)CCC1C2(C)C (stereo unspecified),267% (inactive)
3,C(CCCC1=NCCO1)CCCC1=NCCO1,104% (inactive)
4,COc1ccc(Nc2cc(C)nc(NCCCNc3ccnc4cc(Cl)ccc34)n2)cc1,-21.9% (active)
5,N#Cc1cc(-c2cc3ccccc3o2)oc1N,-29.6% (active)
6,CC1(C)N=C(N)N=C(N)N1c1ccc(CCc2ccccc2)c(Cl)c1,19.8% (inactive)
7,Cc1cc(C)c(NC(=O)c2sc3nc4c(cc3c2N)C(=O)CCC4)c(C)c1,22.1% (inactive)
8,O=C1Nc2ccccc2C1=NC1CCCCC1,108% (inactive)
9,COc1ccc(Nc2ccnc(NCCNc3ccnc4cc(Cl)ccc34)n2)cc1,42.1% (inactive)
10,Nc1nc(N)c(NC(=O)CNc2ccc(C(=O)O)cc2)c(N)n1,98% (inactive)
11,CCN(CC)CCNC(=O)c1ccc(NC(C)=O)cc1,114% (inactive)
12,c1ccc(CP(Cc2ccccc2)c2ccccc2)cc1,89.5% (inactive)
13,NC(=S)N=Nc1c(O)c2ccccc2c2ccccc12,106% (inactive)
14,CCCCOc1ccc(NC(=O)Nc2nnc(C)s2)cc1,72.9% (inactive)
15,CCOC(=O)C(CSC(c1ccccc1)(c1ccccc1)c1ccccc1)NC(=O)C(CSC(c1ccccc1)(c1ccccc1)c1ccccc1)NC(c1ccccc1)(c1ccccc1)c1ccccc1 (stereo unspecified),100% (inactive)
16,N#Cc1ncc(-c2cc(F)c(F)c(F)c2)c(NC2CCCCCC2)n1,83.9% (inactive)
